Data published in ChEMBL document CHEMBL4513216, “Probing the Open Global Health Chemical Diversity Library for Multistage-Active Starting Points for Next-Generation Antimalarials” (ACS Infect Dis, 2020).
The whole screen tested about 68,000 compounds, of which about 2,700 (4%) showed an effect of 50% or more. For the sample, strong results were picked, then their nearest neighbours and some compounds at random.

Tested on: Plasmodium berghei
Test: Screen against P. berghei liver stage (PbLuc), transformed with Luciferase, at 2uM
Type: functional, HepG2
Conditions: tested at 2 uM

Compound | INHIBITION [%]
Cn1c(CN2CCOC[C@H]2c2nc(C(C)(C)C)co2)nc2ccccc21 | -39.35
COCCc1noc(-c2ccc(=O)[nH]c2)n1 | -18.6
Cc1cc(C(=O)N2C[C@@H]3COC[C@]3(CN(C)C)C2)c(C)o1 | 39.57
COc1ccccc1OC1CCN(C(=O)CCCn2ccnc2)CC1 | 29.9
Nc1ncccc1C(=O)NCc1cccc(Br)c1 | -3.16
CC(C)CCN1C[C@@H]2OCCN(c3ncc(F)cn3)[C@@H]2C1 | 29.74
Cn1cc(CN(CC2(O)CNCCOC2)C2CCCCC2)cn1 (stereo unspecified) | 0.17
Cc1n[nH]c2ncc(CNC3CCCN(c4ncccn4)C3)cc12 (stereo unspecified) | 42.17
CC(C1CC1)N(CC(=O)NCC(F)(F)F)C1CC1 (stereo unspecified) | 54.02
Cc1ccccc1C(=O)N1CCC2(CCC(C(=O)NCC3CC3)O2)CC1 (stereo unspecified) | -28.91
CCc1nc(CC(=O)N2CCCCC2Cn2cccn2)cs1 (stereo unspecified) | 21.12
O=C(CN1CCC(c2ccccc2)CC1)NCc1cc2n(n1)CCNC2 | 5.21
Cc1ccc(C(O)CNC(=O)Nc2cc(C)nn2C)cc1 (stereo unspecified) | -15.64
COC(=O)CC(c1cccnc1)c1oc(C)cc(=O)c1O (stereo unspecified) | 24.02
CN(C)CC(=O)NC1CC(C)(C)Cc2nc(C(C)(C)C)ncc21 (stereo unspecified) | 68.39
Cc1noc(C)c1-c1cncc(C2CCCN2Cc2cn(C)cn2)n1 (stereo unspecified) | 50.32
CN(C)C(C(=O)NCCn1cccc1)c1cccc(F)c1 (stereo unspecified) | 3.58
CC(C)CCN1CCNC(=O)C1CC(=O)NCCc1cc(O)ncn1 (stereo unspecified) | 17.99
Cc1nn(C)c(C)c1NC(=O)CN1CCc2c(nc(C(C)C)n2C)C1 | -31.89
CCc1ncc(C(=O)N2CCN(c3cnn(C)c(=O)c3)CC2)cn1 | 24.36
Cc1cc(-c2ccc(C(C)N3CCCCC3)cc2)cnc1N (stereo unspecified) | 69.99
CN(C)Cc1nn(C)c2c1CN(S(=O)(=O)c1ccccc1F)C2 | 32.05

Compound | INHIBITION [%]
N#Cc1nc(COc2ccc3c(c2)OCO3)oc1N1CCCC1 | -9.89
CCC(NC(=O)NCc1nncn1CC)c1ccc(OC)cc1 (stereo unspecified) | -53.08
CC(=O)N1CCC(CCNC(C)c2cc(C)cc(C)c2)CC1 (stereo unspecified) | 8.03
Cn1cc(CN2CCCC23CCN(C(=O)c2cccn2C)CC3)cn1 | 1.42
CCC(C)NC(=O)c1cc(S(=O)(=O)N(C)C)c(C)s1 (stereo unspecified) | 25.9
O=C(O)CC(CC(=O)N(Cc1ccsc1)C1CC1)c1cccs1 (stereo unspecified) | 1.06
CC(C)C(=O)N1CCCC(Cc2ncccn2)C1 (stereo unspecified) | -24.73
Cc1nc(CN2CCCC2Cn2cncn2)no1 (stereo unspecified) | -21.93
O=C(c1ccncc1)N1C[C@H]2CC[C@@H](C1)N(C(=O)N1CCOCC1)C2 | -58.5
Cc1ccc(CN2C[C@H](OCCN(C)C)[C@H]3COC[C@H]32)o1 | 15.36
Cc1nc(CNC(C)c2cccc(N3CCCC3=O)c2)cs1 (stereo unspecified) | 65.57
CCC(Cn1ccc2[nH]c(=O)c(C#N)cc2c1=O)OC (stereo unspecified) | 0.03
CCOC(=O)C1CCCN(c2ccc(-c3nc(C)no3)cn2)C1 (stereo unspecified) | -9.62
COCCn1cnc(-c2cc(C(=O)NC(C)C)c3ccccn23)c1 | 1.48
O=C(c1cnc(O)cc1O)N1CCCC(CCc2ccccc2F)C1 (stereo unspecified) | 29.41
CCS(=O)(=O)NCC1OCCc2cn(CC3CCOCC3)nc21 (stereo unspecified) | 62.4
CC(=O)N1CCN(C(=O)C2CCN(c3cccnn3)C2)CC1 (stereo unspecified) | -4.8
O=C(NCc1nnc2n1CCC2)c1cn(-c2ccccc2Br)nn1 | -17.44
Cn1cnc(S(=O)(=O)N2CCO[C@H]3[C@@H](OCC4CC4)CC[C@@H]32)c1 | -6.83
O=C(c1cnccn1)N1CCN2C[C@H](OCc3ccccc3F)C[C@H]2C1 | -6.88
CC(C)(C)c1cn(C2CCN(C(=O)c3cncnc3)CC2)nn1 | 40.83
CCC(=O)NC1CCCN(C(=O)Nc2cc(-c3ccccc3)on2)C1 (stereo unspecified) | 80.45

Compound | INHIBITION [%]
Cc1nccn1CCC(=O)N1CCC2(CCC(=O)N(CC3CC3)C2)CC1 | -63.27
CSCc1noc(Cn2ncn3cccc3c2=O)n1 | 46.15
C1CCC(CO[C@@H]2CC[C@H]3[C@H]2OCCN3CC2CCOCC2)C1 | 42.01
COc1c(CNC2CCN(C(C)(C)C)CC2)c(C(C)C)nn1C | 51.19
COc1ccc(F)cc1C(=O)N1CCC2(CCC(=O)N(C(C)C)C2)CC1 | 23.76
COCCC(=O)N1CCC(NC(=O)c2cscc2C)CC1 | 16.72
c1cc(OCc2ccc3c(c2)OCO3)ccc1CNC1CC1 | 1.13
O=c1c2cccc(C(F)(F)F)c2ncn1CCN1CCNCC1 | 50.61
Cc1n[nH]c(C)c1C1CCCN1C(=O)c1coc(Br)c1 (stereo unspecified) | 28.43
COCCn1ccc(NC(=O)Nc2ccccn2)n1 | -48.53
CN(C)C(=O)c1nc(CN2C(=O)OC[C@@H]2c2ccccc2)no1 | 18.19
CC1CCN(CCCNC(=O)C2CCCCC2)CC1 | 1.41
CN1CCC(C(=O)N2CCCN(c3cccnn3)CC2)C1 (stereo unspecified) | 45.48
Cn1cc(CN2CC[C@H]3O[C@H](C(=O)Nc4cnccn4)CC[C@H]32)cn1 | -20.89
COc1ccc(C[C@H]2CN(C3CCOCC3)CC[C@@H]2OCC2CC2)cc1 | 21.06
CCOCC1CN(Cc2ccncc2)Cc2nn(C)cc21 (stereo unspecified) | 7.26
COc1c(C2CCCN2C(=O)c2cc(C3CC3)on2)c(C)nn1C (stereo unspecified) | -47.94
NC(=O)COc1ccc(CN2CCC(O)(CN3CCCCC3)C2)cc1Cl (stereo unspecified) | -32.93
CCCC1CCCN(C(=O)CCn2cccn2)CC1 (stereo unspecified) | 63.68
CN(C)[C@@H]1CCN(C(=O)Cc2cccs2)[C@H]1Cc1ccncc1 | -23.59
O=C1NCC2(CCCN(C(=O)c3ccc4c(c3)CCCO4)CC2)O1 (stereo unspecified) | 26.74
O=S(=O)(c1ccccc1F)N1CCC(Oc2cccnn2)CC1 | 51.31

Compound | INHIBITION [%]
CN(C)S(=O)(=O)N1CC[C@]2(O)CCN(c3cc(C#N)ccn3)C[C@@H]2C1 | 57.68
c1coc(-c2nc3c(c(N4CCCN5CCC[C@H]5C4)n2)CCNCC3)c1 | -53.14
Cc1ccc(S(=O)(=O)N2CCOCC2C(N)=O)c(F)c1 (stereo unspecified) | 14.17
CN(C)C(=O)N1C[C@H]2CC[C@@H](C1)N(C(=O)c1c(Cl)cccc1Cl)C2 | -42.12
CC1(C)CC(C(=O)N2CCC3(CCC(=O)N(C4CC4)C3)CC2)CCO1 (stereo unspecified) | -29.52
Cc1nc(NC(=O)N2CCCC(N(C)C)C2)nn1C (stereo unspecified) | 15.68
c1cnc2c(c1)nc1n2[C@@H](CNCc2nccs2)COC1 | -111.95
Cc1nc(NCCC23CCCN2CCC3)cc(C2CCCNC2)n1 (stereo unspecified) | 55.66
Fc1ccc2c(c1)nc1n2[C@@H](CNCc2nccs2)COC1 | 61.42
O=C(NC1CCC1)[C@@H]1C[C@@H]2CCN(CCc3ccccc3)C[C@H]2O1 | -39.67
Cc1nc2sccn2c1C(=O)N1CCc2[nH]cnc2C1 | -13.03
CC(=O)N[C@H]1CCN(C(=O)c2cc(Cn3cnc4ccccc43)[nH]n2)C1 | 60.71
CC(C)(C)c1nc(CN2CCCC(Cn3cncn3)C2)no1 (stereo unspecified) | -64.16
CN(C)c1ncccc1CNC(=O)N(Cc1ccccc1F)C1CC1 | -20.35
CC(C(=O)Nc1ccnn1C(C)C)N1CCN(Cc2ccon2)CC1 (stereo unspecified) | 62
CNC(=O)c1ccc(C(=O)N2CCCC(n3cc(C)cn3)C2)cn1 (stereo unspecified) | 16.64
CC(C)n1cnnc1C1CCCN(S(=O)(=O)CC2CCCC2)C1 (stereo unspecified) | 60.42
NC(=O)c1cc(-c2cccc(C(=O)O)c2)cs1 | 67.28
COc1ccc(CC(=O)N(C)c2cccnc2N(C)C)c(Cl)c1 | 54.29
CC(Cn1cncc1-c1cnn(Cc2ccccc2)c1)N1CCCCC1 (stereo unspecified) | -22.72
CCN(CCC(F)(F)F)S(=O)(=O)c1cccc(F)c1C#N | -46.3
CCC[C@@H]1CN(Cc2cc(C#N)n(C)c2C)C[C@H]1NS(C)(=O)=O | 1.88

Compound | INHIBITION [%]
O=C(CCc1cccc(Cl)c1)NS(=O)(=O)Cc1ccon1 | 41.05
Cc1cc(-c2cnc(C)nc2CN(C)C(=O)c2ccccn2)on1 | -0.54
CCc1cnc(NC2CCc3c(ccc(=O)n3C)C2)nc1 (stereo unspecified) | -17.39
COCCN1CCCn2cnc(CNC3CCCC3)c2C1 | -24.29
CC1(C)O[C@@](C)([C@H]2CC3(CCN(c4cnccn4)CC3)CO2)CC[C@@H]1O | 4.19
CSCCCNc1ncnc2cccc(F)c12 | 28.79
COCCC1(CNC(=O)Nc2ccnc(C)c2)CCCC1 | -37.69
CNC(=O)CN1CCN(C(=O)c2ccn(C)c(=O)c2)CC1 | -16.28
CN1C(=O)C2(CC(=O)Nc3c2cnn3C(C)(C)C)c2c(Cl)cccc21 (stereo unspecified) | -20.78
Cc1oc(NC(=O)C(C)N2CCN(C(C)(C)CO)CC2)c(C#N)c1C (stereo unspecified) | 10.1
CCO[C@H]1CO[C@@]2(CCCN(C(=O)c3ccc(OC)c(F)c3)C2)C1 | 52.36
COc1ccccc1-c1ccccc1CC1(C(=O)O)CCNCC1 | -18.15
CNC(=O)COc1cccc(CNC(=O)c2c(C)noc2C(C)C)c1 | 74.35
CCC(CO)NCc1ccc(-c2ccc(Cl)cc2)o1 (stereo unspecified) | 2.25
CC(C)CN(CC(O)c1ccc(F)cc1)C(=O)c1cc[nH]n1 (stereo unspecified) | 10.91
O=C(NCC1Cn2nnc(-c3ccoc3)c2CO1)c1ccc[nH]1 (stereo unspecified) | 12.21
CC(C)CN1C[C@H](COCc2ccccc2)Oc2ncccc2C1=O | 37.74
Cn1cnnc1C1CCN(c2nc3ccccc3o2)CC1 | 53.81
